Cruzain noTriton – qHTS Assay for Promiscuous and Specific Inhibitors of Cruzain (without detergent); AID 1476, 2009; Cruzipain (Trypanosoma cruzi), P25779; purified cruzain, Z-FR-AMC fluorescence, no detergent; 2.3% of 200,000 active; Potency, µM, inactives show max response, negative = inhibition, most hits filed as inhibitors;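 note: plate controls were enzyme without inhibitor for no effect and buffer without enzyme for full effect; nearly all actives have a fitted effect of over 40% in size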
Target sequence (P25779 123-467 limits assumed): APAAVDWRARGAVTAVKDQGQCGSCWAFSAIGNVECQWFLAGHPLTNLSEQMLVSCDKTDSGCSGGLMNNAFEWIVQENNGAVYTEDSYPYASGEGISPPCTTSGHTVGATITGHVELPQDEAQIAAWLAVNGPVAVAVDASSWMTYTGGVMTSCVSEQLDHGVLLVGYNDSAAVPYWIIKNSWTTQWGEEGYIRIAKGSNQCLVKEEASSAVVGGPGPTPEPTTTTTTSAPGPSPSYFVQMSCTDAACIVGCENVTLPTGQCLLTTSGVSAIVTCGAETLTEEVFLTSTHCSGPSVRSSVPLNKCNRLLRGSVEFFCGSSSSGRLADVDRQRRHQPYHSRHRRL
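Detergent-free condition (0.00005% Triton X-100) in acetate buffer pH 5.5 with DTT. 1.5 nM enzyme and compound were pre-mixed 15 min, then 2 uM Z-FR-AMC substrate added; reaction progress from fluorescence change between first and third reads (60 s).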
Cruzain Triton – qHTS Assay for Promiscuous and Specific Inhibitors of Cruzain (with detergent); AID 1478, 2009; 0.43% of 200,000 active; Cruzipain (Trypanosoma cruzi), P25779; Potency, µM, for inactives: max response, negative = inhibition, most hits filed as inhibitors; purified cruzain, Z-FR-AMC fluorescence, 0.01% Triton;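 note: plate controls were neutral wells for no effect and buffer without enzyme for full effect; nearly all actives have a fitted effect of over 40% in size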
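15 min RT preincubation of 1.5 nM cruzain with compound, then 2 uM Z-FR-AMC added; kinetic AMC fluorescence, 60 s delta. Triton X-100 0.01%, pH 5.5.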
Starred values were filed as active, the others as inactive; u = inconclusive. Rows were chosen to be rich in hits. Some 2.6% of all compounds tested hit in one or more screens of this group. Calls come from the whole dose curve; as a rule, active = well fitted curve in the direction sought with a large enough effect; inconclusive = small, poorly fitted or top-dose-only effect, or another doubt; inactive = no such curve, though single readings can be large; an effect the other way counts as inactive or inconclusive. Potency is the fitted concentration of half-maximal effect.

SMILES | Cruzain noTriton | Cruzain Triton
CCC(C)NC(=O)CSc1ccc(Cl)cc1 (stereo not given) | -10% | -1%
CCC(=O)CCC(=O)c1ccc2ccccc2c1 | -7% | -4%
COc1ccccc1NC(=O)c1sc2nc(C)c(C(=O)Nc3ccc(C)cc3C)c(-c3ccc(Br)cc3)c2c1N | -3% | -1%
O=[N+]([O-])c1ccc(Cl)c(/C=N/NC(=S)Nc2ccccc2)c1 | 25µM* | -8%
COc1cccc(C(c2sc3nc(-c4ccco4)nn3c2O)N2CCC(C)CC2)c1 (stereo not given) | 0% | -3%
COc1ccccc1C(=O)c1cn(CC(=O)Nc2ccccc2F)c2nc(C)ccc2c1=O | -14% | -5%
O=C(COCc1cc(-c2ccc(F)cc2)on1)Nc1cc(Cl)ccc1O | -2% | 2%
O=[N+]([O-])c1ccc(S(=O)(=O)N2CCn3cccc3C2c2ccc(Br)cc2)cc1 (stereo not given) | u | -3%
O=C(CN1CCN(c2nc(-c3ccccc3)cs2)CC1)Nc1ccc2c(c1)OCO2 | 25µM* | 2%
Cc1nc(CNS(=O)(=O)c2ccc3ccccc3c2)cs1 | -3% | 2%
Cc1ccc(/C=C2\CCC3=C2OC(N)=C(C#N)C3c2ccc(C)cc2)cc1 (stereo not given) | 25µM* | -12%
CC(C)OC(=O)c1c(NC(=O)c2cc3nc(-c4ccccc4)cc(C(F)(F)F)n3n2)sc2c1CCCC2 | 2% | 3%
OC(Cc1ccccc1)(Cc1ccccc1)c1ccccc1 | 8% | 4%
CC(C)NC(=O)C1CCC(Cn2c(=O)c3sccc3n(CC(=O)NCc3ccccc3)c2=O)CC1 (stereo not given) | -4% | -5%
CC(C)S | 11% | 3%
Cc1cc(-c2csc(NC(=O)c3ccc(S(=O)(=O)N(C)C)cc3)n2)c(C)n1-c1ccccc1 | 16µM* | -5%
O=C(Nc1ccc([N+](=O)[O-])cc1)c1cn(-c2ccccc2)nc1-c1cc2ccccc2o1 | 7.9µM* | -3%
CS(=O)(=O)N1CCN(c2ccc(NC(=O)c3ccc(-c4ccc(Cl)cc4)o3)cc2)CC1 | u | 3%
Cc1[nH]c2ccccc2c1C(=O)COC(=O)CCS(=O)(=O)c1ccccc1Cl | -8% | -9%
Cc1ccc(NC(=O)c2sc3ccccc3c2Cl)cc1 | -9% | -1%
COc1ccc(Cl)cc1NC(=O)c1c(NCc2cccs2)sc2c1CCC(C)C2 (stereo not given) | u | -6%
COc1ccc(CNC(=O)C2CCCCN2S(=O)(=O)c2ccc(F)cc2)cc1 (stereo not given) | -14% | -2%
Cc1ccc(-n2c(SCC(=O)Nc3ccc4c(c3)OCO4)nc3c([nH]c4ccccc43)c2=O)cc1 | 13µM* | -4%
COc1ncc2nc(-c3cc(F)cc(F)c3)c(=O)n(CCc3ccccc3)c2n1 | -3% | 1%
Cc1ccc(Cn2c(C)c3cnn(CC(=O)O)c(=O)c3c2C)cc1 | -4% | -5%
SMILES | Cruzain noTriton | Cruzain Triton
COc1ccc(CCNC(=O)CSc2nnc(-c3ccc(F)cc3)c3ccccc23)cc1OC | u | -4%
Cn1c(SCc2ccc(F)cc2)nc2ccc(C(=O)NCc3ccc(F)cc3)cc21 | -5% | -6%
CCc1ccc(N(CC)C(=O)Cn2cnc3sc(C)c(S(=O)(=O)N4CCN(c5ncccn5)CC4)c3c2=O)cc1 | -3% | -1%
CC(=O)N1CCCc2cc(S(=O)(=O)N3CCCC(C(=O)Nc4cccc(Cl)c4C)C3)ccc21 (stereo not given) | 21% | -2%
COC(=O)c1ccccc1-n1cc2c(c1-c1cccc(C)c1)c(=O)n(C)c(=O)n2C | -8% | -6%
CCOC(=O)c1ccc(-c2ccc(C3Nc4ccccc4C(=O)N3O)o2)cc1 (stereo not given) | u | -15%
Cc1nc(NC(=O)CC(C)C)sc1-c1csc(Nc2ccc(Cl)cc2Cl)n1 | 16µM* | -1%
COc1cc(/C=C/C(=O)Nc2ccc(N3CCCCC3)c(S(=O)(=O)Nc3ccccc3Cl)c2)cc(OC)c1OC | 13% | -2%
CC(C)c1ccc(S(=O)(=O)/N=C2/C=C(Sc3ncn[nH]3)C(=O)c3ccccc32)cc1 | 13µM* | -14%
CCn1c(=O)c2cc(C(=O)N(CC(C)C)CC(C)C)sc2c2ccccc21 | -9% | 3%
CC(C)c1nc(N2CCN(C(=O)c3ccccc3)CC2)c(C#N)c2c1COC(C)(C)C2 | 11% | -9%
CCc1ccc2oc(-c3cc(N=Cc4cccc(OC)c4O)ccc3O)nc2c1 | 16µM* | -10%
CC1CCc2c(sc(NC(=O)CSc3ncnc4c3cnn4-c3ccccc3Cl)c2C#N)C1 (stereo not given) | 10µM* | 5%
O=C(Nc1ccccc1)c1cn(-c2ccccc2)nc1-c1ccccc1 | 29% | -5%
Cc1ccc(NC(=O)CSc2nc(-c3ccc(C(C)(C)C)cc3)nc3cc(=O)[nH]n23)cc1C | 4µM* | -1%
CCCOc1ccc(CNC(=O)C(C)n2nc(C)n3c(cc4occc43)c2=O)cc1 (stereo not given) | 22% | -1%
Cc1oc(-c2ccc(C(=O)NCc3ccc(Cl)cc3)cc2)nc1CS(=O)(=O)c1ccccc1 | 25µM* | -4%
CC(C)N=C(NC#N)SCc1ccc(F)cc1 | 9% | 3%
COc1cccc(-n2c(SCC(=O)Nc3ccc4c(c3)OCO4)nc3c([nH]c4ccccc43)c2=O)c1 | 16µM* | -4%
COc1ccc(C2CC(c3ccccc3)=NN2C(=O)COC(=O)c2ccc(Cl)nc2)cc1 (stereo not given) | -28% | -5%
C=C(C)C(=O)/C=C/c1ccc(C(F)(F)F)cc1 | 0% | 2%
O=C(Nc1cccc(-c2nc3ccccc3o2)c1)c1ccc(-c2ccc(Br)cc2)o1 | u | -2%
CC(C)(C)c1nnc(NC(=O)c2cc(-c3ccccc3)nc3ccccc23)s1 | -28% | -3%
COc1cccc(-n2cc(C(=O)NCCc3cccc(C)c3)c3ccccc3c2=O)c1 | 14% | -4%
CN(C)c1ccc(-c2ccc3ncnc(NC4CC4)c3c2)cc1 | -11% | -4%
SMILES | Cruzain noTriton | Cruzain Triton
CC(=O)Nc1ccc(NC(=O)CCCn2nc(C)c3sc4ccccc4c3c2=O)cc1 | u | -3%
Oc1c(CN2CCc3ccccc3C2)cc(Cl)c2cccnc12 | -5% | 0%
COc1cccc(NC(=O)C(=O)NCCc2csc(-c3ccc(C)cc3)n2)c1 | -2% | 0%
Cc1ccc(NC(=O)c2nc(S(C)(=O)=O)ncc2N(Cc2ccco2)Cc2ccccc2F)c(C)c1 | 1% | -3%
Cc1ccc2nc(SCC(=O)NCc3ccco3)c(C#N)cc2c1 | 25µM* | 2%
CCCSCCCNC(=O)C1CCN(C(=O)c2cc3sccc3n2C)CC1 | u | -6%
COC(=O)c1cc(NC(=O)c2cccc(C(F)(F)F)c2)c(=O)oc1C/C=N/OCc1cccc(Cl)c1Cl | 0.79µM* | -28%
CCn1c2ccccc2c2cc(NC(=O)CSc3nnc(-c4ccccc4)o3)ccc21 | 20µM* | 3%

From PubChem BioAssay
